The source of these data is PubChem BioAssay AID738 (SRMLSC, 2007).

The term inhibition denotes the relative decrease from the control value, in per cent.

About 4,900 (5%) of roughly 98,000 compounds were called active. The full list was thinned out, with actives kept by preference. Values without a mark were called inactive. Rule as the data show it: active = inhibition above about 30%; inactive = the rest.

The assay in a line: yeast control strain growth suppression – counter-screen for post-Golgi transport modulator project, primary screen (AID 738). Conditions: efflux-deficient yeast background strain, growth absorbance A615, 16 h; at 10 µM; active compounds read high. For orientation: A counterscreen serves to expose hits that act by an unwanted route or on another target.
For the compound `CCOc1cc(C(=O)Nc2ncccn2)cc(OCC)c1OCC`, the inhibition is -2.73%.

Turning to `CCOc1ccc(C(=O)Nc2cc(OC)ccc2OC)cc1`, the inhibition was -3.51%.

As for `O=C(c1ccccc1)c1cc(-c2ccccn2)c(N2CCOCC2)s1`, the inhibition was 18%.

For the compound `CN(C)/C=C(\C#N)C(=O)c1cccnc1Oc1ccc(F)cc1F`, the inhibition is 2.7%.

On to `C=CCNC(=S)NNc1ncnc2sc3c(c12)CC(C)(C)OC3`, for which the inhibition was 0%.

Consider `C=CCOC(=O)C1=C(C)NC(C)=C(C(=O)OCC=C)C1c1cccs1`, for which the inhibition is 39.5% (active).

Regarding `C=CCOc1c2ccc(C(=O)N(CC)c3ccc(OC)cc3)cc2nn1C`, the inhibition was 7.7%.

For `COc1ccc(NC(=O)C(NC(C)=O)C(=O)NCc2ccccc2Cl)cc1` (configuration not stated), the inhibition was 14%.

For `Cc1ccc(NS(=O)(=O)c2c(C)[nH]c(=O)[nH]c2=O)cc1C`, the inhibition is 11.7%.

Consider `COC(=O)c1ccccc1OCC(=O)N1CCN(c2ccc(Cl)cc2)CC1`, for which the inhibition is 13.6%.

`O=C(Cc1ccccc1)N/N=C/c1ccc(Cl)cc1Cl`: the inhibition was 24.5%.

In the case of `O=C(NCCCn1ccnc1)Nc1ccc(Cl)cc1Cl`, the inhibition is 0.62%.

Turning to `O=C(ON=C1CCN(S(=O)(=O)c2ccccc2)CC1)c1ccc(Cl)cc1`, the inhibition is 13.6%.

On to `O=C(NC12CC3CC(CC(C3)C1)C2)N1CCCC(CO)C1` (configuration not stated), for which the inhibition is 7.31%.

As to `Cc1ccc(N(NC(=O)C(C)(C)O)C(=O)c2ccccc2)cc1C`, the inhibition was 0.77%.

For the compound `COCCCn1c(SCc2cccc(OC)c2)nc2cc(OC)c(OC)cc2c1=N`, the inhibition was 21.9%.

As to `C=CCn1c(Oc2ccc(C(=O)OC)cc2)nc2c1c(=O)n(C)c(=O)n2C`, the inhibition was 11.7%.

For `COC(=O)CNC(=O)c1ccccc1F`, the inhibition is 4.83%.

Regarding `Clc1ccc2c(c1)C1=C(C(c3ccncc3)O2)C(c2ccc(Br)cc2)n2ncnc2N1` (configuration not stated), the inhibition was 44.5% (active).

In the case of `CCCSc1nsc(N)n1`, the inhibition is 3.53%.

Consider `CN(C(=O)CSc1nnc(N)s1)c1c(N)n(Cc2ccccc2)c(=O)[nH]c1=O`, for which the inhibition is 7.66%.

On to `O=C(CSc1ncnc2c1cnn2CCc1ccccc1)Nc1ccc(F)cc1`, for which the inhibition was -3.75%.

For `CC(=O)c1cccc(NC(=O)C2CCCN2S(=O)(=O)c2cccc3nsnc23)c1` (configuration not stated), the inhibition is 18.2%.

With `Cn1c2c(c(=O)n(C)c1=O)[C@@H]1c3c(ccc4ccccc34)OC[C@@H]1CO2`, the inhibition is 3.76%.

Regarding `C/C(=N/NC(=O)c1ccc(NC(=O)c2ccc(F)cc2)cc1)c1ccccc1`, the inhibition is 4.86%.

In the case of `Cn1c(=O)c2c(ncn2CC(COCc2ccccc2Cl)OCc2ccccc2Cl)n(C)c1=O` (configuration not stated), the inhibition is 8.65%.

For `COc1ccc(C2CC(c3ccccc3)Nc3ncnn32)cc1` (configuration not stated), the inhibition is 6.21%.

Consider `COc1ccc(NC(=O)Nc2ccc3nc(C)c(C)nc3c2)cc1`, for which the inhibition is 8.79%.

With `Cc1[nH]n(-c2ccccc2)c(=O)c1CCOC(=O)c1ccc(C(F)(F)F)cc1`, the inhibition is 33.5% (active).

On to `Cc1ccc(NC(=O)CN2CCc3ccccc3C2)cc1`, for which the inhibition is 8.09%.

`C/C=C/C(=O)OCC(=O)Nc1ccc(F)cc1Cl`: the inhibition was 3.31%.

For the compound `CCn1c(SCc2ccc(C)cc2)nnc1-c1nn(-c2ccccc2)ccc1=O`, the inhibition was 28.2%.

On to `O=C(NCc1ccccn1)c1cc(-c2ccccc2Cl)on1`, for which the inhibition was 9.87%.

As to `NC(N)=N/N=C/c1ccc(OCc2ccc(Cl)cc2Cl)cc1`, the inhibition was 67.2% (active).

Turning to `COc1ccc(NC(=O)/C(Cl)=C(/Cl)S(=O)Cc2ccc(C)cc2)cn1` (configuration not stated), the inhibition was 102% (active).

Take `CC(C)(CCl)C(=O)Nc1ccc(Sc2ccc(F)cc2)cc1`: the inhibition is 37.1% (active).

As for `CC(=O)Nc1cccc(/C(C)=N/NC(=O)c2ccccc2Cl)c1`, the inhibition is 5.79%.

For the compound `CCOC(=O)CSC1=C(C#N)C(c2sccc2C)CC(=O)N1` (configuration not stated), the inhibition was 11.5%.

For the compound `O=C1Nc2cc(Cl)c(Cl)cc2N(O)N1c1cc(Cl)cc(Cl)c1`, the inhibition was 33.2% (active).

For `COc1ccc(C)cc1S(=O)(=O)NC1CCCCC1`, the inhibition was 2.46%.

As to `Cc1cccc(NC(=O)CSc2nnc(NC(=O)CN3CCOCC3)s2)c1`, the inhibition is -6.56%.

Turning to `CNC(=S)NNC(=O)c1sccc1OCc1ccccc1`, the inhibition was 26.7%.

For the compound `COc1cccc(-c2nnc(SCCOc3ccc4c(C)cc(=O)oc4c3)o2)c1`, the inhibition was 7.69%.

In the case of `CCn1c2ccccc2c2cc(NC(=O)C/C(C)=N/NC(=O)c3ccccc3N)ccc21`, the inhibition is -1.98%.

With `CC(Sc1nc2ccccc2c(=O)n1Cc1ccco1)C(=O)c1ccccc1` (configuration not stated), the inhibition is 20.6%.

In the case of `Fc1ccc(-n2c(Cc3ccccc3)nnc2SCc2nc(-c3ccc(Cl)cc3)no2)cc1`, the inhibition was 46.4% (active).

On to `Cc1ccc(-c2noc(CSc3nnc(-c4cccs4)n3C)n2)cc1`, for which the inhibition was 5.22%.

Regarding `O=C(COc1ccc(Cl)cc1)NCCSc1ccccc1`, the inhibition was 25.3%.

For the compound `CCC(O)CNc1nc(-n2nc(C)cc2C)nc2sc3c(c12)CC(C)(C)OC3` (configuration not stated), the inhibition is -1.72%.

Turning to `CCOc1cccc(C(=O)Nc2cccnc2)c1`, the inhibition is -3.62%.

Turning to `CC(=O)Oc1ccc2c(C)c(CC(C)O)c(=O)oc2c1` (configuration not stated), the inhibition was 9.1%.

As to `Cc1nc(C)c(C(=O)N(c2ccc(C)c(C)c2)C(C(=O)NCc2ccco2)c2ccccc2)s1` (configuration not stated), the inhibition is -4.44%.

For the compound `CCOc1ccc(-n2c(N)c(C(=O)NCC3CCCO3)sc2=S)cc1` (configuration not stated), the inhibition was 3.93%.

Take `Cc1ccc(Cn2c(C)nc3c(c2=O)c2nc4ccccc4nc2n3Cc2ccco2)cc1`: the inhibition is 20.3%.

As for `COc1cc2c(cc1OC)C(C(=O)NCc1ccco1)C1c3ccccc3CCN1C2=O` (configuration not stated), the inhibition is 4.7%.

For `Cc1ccc(C(=O)NC2CCN(C(=O)N3CCOCC3)CC2)cc1`, the inhibition is 7.51%.

Turning to `O=C(CSc1nnc(-c2cccs2)n1-c1ccccc1)N1CCN(C(=O)c2ccco2)CC1`, the inhibition was 37.9% (active).

On to `O=C(CCCOc1ccccc1)NCc1ccco1`, for which the inhibition is 3.25%.

As for `N/C(=N\OC(=O)CCc1ccccc1)c1ccc(Cl)cc1`, the inhibition was 16.6%.

In the case of `CS(=O)(=O)c1sc2nc(-c3ccccc3)cc(-c3ccccc3)c2c1N`, the inhibition was 10.9%.

Turning to `CCn1c(=O)cc(OCC(=O)NCCCN2CCN(c3cccc(Cl)c3)CC2)c2ccccc21`, the inhibition was 2.45%.

In the case of `Cc1ccc2c(c1)-c1c(ssc1=S)C(C)(C)N2C(=O)CN1C(=O)c2ccccc2C1=O`, the inhibition was 60.3% (active).

Turning to `Cc1ccc(C2CC(=O)NC(SCC(=O)OCc3ccccc3)=C2C#N)o1` (configuration not stated), the inhibition is 32% (active).

`O=C(O)c1cnn2c(C(F)(F)F)cc(-c3ccccc3)nc12`: the inhibition was -4.57%.

As to `O=C(Nc1ncccn1)c1cccs1`, the inhibition is 5.69%.

Turning to `O=C(CNC(=O)c1cc2c(s1)CCC2)Nc1ccccc1Br`, the inhibition was -4.14%.

In the case of `O=C(CNC(=O)c1ccccc1)NCC(=O)OCc1ccc(Cl)cc1`, the inhibition is 2.68%.

On to `CC(=O)c1sc(NC(=O)c2cccc3ccccc23)nc1C`, for which the inhibition is -0.59%.

`COc1ccc2nc(N3CCCC(O)C3)c(C#N)cc2c1` (configuration not stated): the inhibition is 6.9%.

On to `Cc1[nH]c2ccccc2c1C(=O)COC(=O)C(C)C`, for which the inhibition was 2.83%.

In the case of `CN1CCN(c2ccc(NC(=O)COc3ccc(Cl)cc3Cl)cc2)CC1`, the inhibition is 5.47%.

Consider `CCOc1ccc(S(=O)(=O)Nc2nc3cc(OC)ccc3s2)cc1`, for which the inhibition was 2.89%.

Regarding `COc1ccc2c(c1OC)C(=O)c1ccccc1C2=O`, the inhibition was 1.8%.

With `O=C(CC(O)(C(F)(F)F)C(F)(F)F)Nc1ccc(Cl)c(Cl)c1`, the inhibition is 96.9% (active).

Regarding `CC(C)(C)Cc1nnc(NC(=O)c2cc(-c3ccccc3)nc3ccccc23)s1`, the inhibition is 9.13%.

As to `O=C(Cn1cnc2c(cnn2-c2ccccc2)c1=O)NCc1ccccc1`, the inhibition was 2.17%.

Regarding `Cc1cc(C(F)F)n2nc(C(=O)Nc3ccc(S(=O)(=O)NC45CC6CC(CC(C6)C4)C5)cc3)nc2n1`, the inhibition is 2.49%.

As to `Cn1cccc1C1(C(F)(F)F)NCCNC1=O` (configuration not stated), the inhibition was 48.1% (active).

Consider `CC1=CC(C)(C)N(C(=O)CSc2nccn2C)c2cc(C)ccc21`, for which the inhibition was 1.07%.

`O=C(CSCc1c(Cl)cccc1Cl)NN1C(=O)c2ccccc2C1=O`: the inhibition was 8.98%.

`Cc1nc(SCC(=O)N2CCc3ccccc3C2)c2c(C)c(C)sc2n1`: the inhibition is 49.5% (active).

Take `CCC(c1nnnn1C1CCCC1)N(Cc1cccs1)Cc1cc2cccc(C)c2[nH]c1=O` (configuration not stated): the inhibition was 38.6% (active).

For `CCOC(=O)c1[nH]c2ccccc2c1N=C(C)N(CC)CC`, the inhibition is -8.42%.

As for `OC(COc1ccc2c(c1)CCC2)CN1CCN(c2cccc(Cl)c2)CC1` (configuration not stated), the inhibition is 82.4% (active).

As to `CCOC(=O)C1(S(=O)(=O)c2ccccc2)CCN(Cc2ccccc2)CC1`, the inhibition is 4.95%.

For `CCc1ccc(NC(=O)CSc2nc3ccccc3c(=O)n2CCN2CCOCC2)cc1`, the inhibition is 7.51%.

Regarding `Cc1cc(C)c(S(=O)(=O)NCC2CCC(C(=O)NCc3ccc4c(c3)OCO4)CC2)c(C)c1` (configuration not stated), the inhibition was 15.2%.

Turning to `O=C1c2ccccc2C2=Nc3ccccc3SC(c3ccccc3F)C12` (configuration not stated), the inhibition was 95.4% (active).

As to `O=C(Nc1ccc(Oc2ccccc2)cc1)c1ccco1`, the inhibition is -0.32%.

Consider `COc1ccc(NC(=O)COC(=O)Cn2c(C)nc3ccccc32)cc1OC`, for which the inhibition is 1.03%.

Turning to `CCCc1ccc(OCC(=O)NNC(=S)NC(=O)c2ccco2)cc1`, the inhibition is 33.4% (active).

In the case of `CN1CCN(c2ccc([N+](=O)[O-])c(Sc3nc4ccccc4[nH]3)c2)CC1`, the inhibition is 7.22%.
